Laboratory results taken from ChEMBL document CHEMBL3988442, “University of Dundee, Small-Polar-MMV Screening Library” (2021).
About 13,000 (27%) of roughly 48,000 compounds showed an effect of 50% or more. The list shows a part of the results.

Test system: Wolbachia pipientis
Test: Anti-Wolbachia Cell-Based Screen
Format: functional
Design: scale not given: in the data most compounds retested in dose-response had high values
Settings: 5 µM

Row | Compound | Percent Effect [%]
1 | CCOc1ccc2nc(CN3CCC(CN)C3)ccc2c1 (stereo not drawn) | 6.34
2 | CCC(CO)N(Cc1ccc(F)cc1)Cc1c(C)nn(C)c1Cl (stereo not drawn) | 108.6
3 | O=C(c1cnccn1)N1CCCC2(CCCN2Cc2cccnc2)C1 (stereo not drawn) | 8.648
4 | CC(C)n1ccnc1CN1CCOC(CC2CCCCC2)C1 (stereo not drawn) | 1.186
5 | CC(C)S(=O)(=O)N1CCCC(c2nnc(Cn3ccnc3)n2C)C1 (stereo not drawn) | -6.159
6 | COc1ccc(C(=O)NC2CC2)c(OC2CCN(C(C)CO)CC2)c1 (stereo not drawn) | -4.273
7 | CCc1nnc(CN(CC)C(=O)C(C)n2ccnc2C(C)C)o1 (stereo not drawn) | 83.87
8 | Cc1cccc(N2CCC3(CCCN3Cc3cn(C)nc3C)CC2)n1 | -1.763
9 | O=C(Nc1cc(-n2cccc2)ccc1F)N1CCCC1 | -21.77
10 | COCCn1c2c(ccc1=O)CC(N)CC2 (stereo not drawn) | -4.933
11 | CCn1cc(CN2CCCn3nc(CNC(=O)C4CCC4)cc3C2)cn1 | 6.964
12 | O=C(Nc1ccc(F)cc1F)Nc1c[nH]c(=O)[nH]c1=O | -7.625
13 | Cc1ccc(Cl)c(CN2CCC3(CC2)C(C(=O)O)CC(=O)N3C)c1F (stereo not drawn) | 1.712
14 | COC(=O)c1ccc(N2CCN(CC(=O)NC(N)=O)C(C)C2)cc1 (stereo not drawn) | 126.9
15 | CCC(C)N1CCc2c(C(=O)N3CCOCC3)n[nH]c2C1 (stereo not drawn) | -26.93
16 | CC1CCN(S(=O)(=O)c2cccn(CC(=O)NC(C)(C)C)c2=O)CC1 | -3.132
17 | CC(C)c1cc(N2CCC(N(C)C)C2)n2nccc2n1 (stereo not drawn) | 10.32
18 | COc1ncccc1CNC(=O)c1cc(F)cc(Br)c1 | 12.35
19 | Cc1ccc(C(=O)NC2CCCCNC2=O)c(=O)[nH]1 (stereo not drawn) | -8.505
20 | CCCN1CCC(NC(=O)c2csc(C)c2-c2ccccc2)CC1 | 2.697
21 | CCn1cc(S(=O)(=O)N2CCCCCC2c2cc(C)on2)cn1 (stereo not drawn) | 92.08
22 | CCC(C)NC(=O)NCCCn1nc2ccccn2c1=O (stereo not drawn) | -2.078
23 | O=C(O)C(F)(F)F.c1csc(CN2C[C@@H](n3cccn3)[C@H]3OCCC[C@H]32)c1 | 9.631
24 | Cc1cccc(CN2CC3(CCN(S(=O)(=O)C4CC4)CC3)OCC2=O)n1.O=C(O)C(F)(F)F | 102.5
25 | Cc1ccc(C)c(CN2CCCn3nc(CNS(C)(=O)=O)cc3C2)c1 | -10.08
26 | O=C(O)c1ccc(C2CCCN(Cc3ccc(-c4cc[nH]n4)o3)C2)cc1 (stereo not drawn) | 112.5

Row | Compound | Percent Effect [%]
27 | Cc1ccc2c(n1)N(Cc1cccnc1)CCN(C(=O)C1CCC1)C2.O=C(O)C(F)(F)F.O=C(O)C(F)(F)F | -8.761
28 | Fc1cccc2[nH]c(CN3CCc4cncnc4C3)nc12 | 8.027
29 | Cc1ccc(-c2nc(CN3CCOC(Cn4cccn4)C3)cs2)o1 (stereo not drawn) | -10.9
30 | O=C(O)C(F)(F)F.O=C(O)C(F)(F)F.c1cncc(C2COC3(CCN(Cc4ccsc4)CC3)C2)c1 (stereo not drawn) | 104.8
31 | CCn1c(CN(C)C)nnc1C1CCN(Cc2ccc(Cl)cc2)CC1 | -12.39
32 | COCCCC(=O)NCc1cccc(NC(N)=O)c1 | -9.096
33 | Cc1ccc(CC(=O)N2CCOC(c3nc(C(C)(C)C)n[nH]3)C2)cn1 (stereo not drawn) | 10.27
34 | O=C(c1ccc(C2CCCO2)s1)N1CCCOCC1 (stereo not drawn) | 7.048
35 | CS(=O)(=O)N1CCOCC2(CN(Cc3ccsc3)CCO2)C1.O=C(O)C(F)(F)F (stereo not drawn) | -5.064
36 | COc1cc(-c2cc(N)ncn2)cc(OC)c1OC | 113.5
37 | CN(CC1(CO)CCC1)C(=O)c1cc(COc2ccccc2F)[nH]n1 | 109.5
38 | CC(C)OC(=O)N1CCCC2(CCC(=O)N(CCc3c[nH]cn3)C2)C1 (stereo not drawn) | 2.776
39 | O=C(CCc1nc(Cl)n[nH]1)N[C@H]1CC[C@H]1NC1Cc2ccccc2C1 | -20.04
40 | COCC1CN(C(=O)Nc2cc(Br)ccc2F)CCO1 (stereo not drawn) | -0.1525
41 | CN(Cc1ccc(-n2cccn2)cc1)c1nc(N)nc2c1CCNCC2 | 3.985
42 | CCN(Cc1ccc2c(c1)OCCO2)C(=O)NCc1nc(C)cs1 | -0.008456
43 | O=C(CC1CC1)N[C@@H]1CN(Cc2ccoc2)C[C@@H]2CCCO[C@@H]21 | -6.81
44 | CC(C)c1cc(CN(C)C(=O)CN2CCC(C(N)=O)CC2)no1 | 136.4
45 | Cc1cc(=O)[nH]c(SCC(=O)N(C)CC2Cc3ccccc3CN2C)n1 (stereo not drawn) | -1.755
46 | Cc1cnc(-c2nc(O)c3c(n2)CN(C(=O)C2CCCO2)CC3)cn1 (stereo not drawn) | 141.1
47 | CC(C)N(CC(N)=O)C(=O)c1cc(F)ccc1N1CCN(C)CC1 | 95.17
48 | O=C(Nc1cc(-c2ccncc2)no1)C1CCC1 | -23.1
49 | c1ccc(CCN2CCCC(Cn3ccnc3)C2)cc1 (stereo not drawn) | -0.01768
50 | CC(C)CCN1CCNC(=O)C1CC(=O)N1CCc2sccc2C1 (stereo not drawn) | -6.453
51 | CC(C)[C@H]1CN(Cc2ccccn2)C[C@@H]1NC(=O)CC1CCC1 | -7.125
52 | Fc1ccc2[nH]c(CO[C@H]3CN(CC4CC4)C[C@H]3F)nc2c1 | -6.025

Row | Compound | Percent Effect [%]
53 | Cc1ccc(C(=O)NCCNC(=O)c2cncnc2C(C)C)cc1F | 15.15
54 | CCN1CCN(CCCNC(=O)c2cc3ccc(C)cc3nc2C)CC1 | 26.08
55 | CC(NC(=O)CSCC#N)c1ccccc1 (stereo not drawn) | 5.295
56 | Cc1nc(C)n(C2CCCN(C(=O)c3ccccc3C)C2)n1 (stereo not drawn) | 3.222
57 | CCCn1cnnc1CN(C)C(=O)C1CCC(=O)N(C2CCCC2)C1 (stereo not drawn) | -9.656
58 | CN(CC(C)(C)C)c1ccc(C(=O)NCCCc2ccccn2)cn1 | -1.973
59 | Cc1nc(C)n(CC2CCCN2CC(=O)Nc2ccnn2C(C)C)n1 (stereo not drawn) | -5.093
60 | Cc1noc(C2CCCN(C(=O)c3cncc(Br)c3)C2)n1 (stereo not drawn) | -3.695
61 | O=C(NC1CCN(c2cc(-n3ccnc3)ncn2)CC1)c1ccncc1 | 4.759
62 | COC1CN(C(=O)COC(C)=O)CCC(=O)N(C)c2ccccc21 (stereo not drawn) | 92.83
63 | CN(C)C1CN(C(=O)Nc2cccc(OC(F)F)c2)C1 | -11.25
64 | CC(C)Cc1nc(OCC(=O)O)c(C#N)c2c1CCC2 | -8.981
65 | CN1CCCC(Cc2cncc(C(=O)NCC3CC3)c2)C1 (stereo not drawn) | -7.268
66 | O=C(O)CCCN1C[C@@H](c2ccccc2F)[C@@]2(CCCCC(=O)N2)C1 | 110
67 | CN1C(=O)CCCC12CCCN(C(=O)c1ccoc1)C2 (stereo not drawn) | 102.5
68 | CC(=O)N1CCO[C@@H]2CN(S(=O)(=O)c3cccs3)CC[C@@H]2C1 | 114.4
69 | COCCCN(Cc1ccncc1)c1cc(C)ncn1 | 0.1133
70 | CN1CCN(c2ccc(NC(=O)c3ccccn3)c(C(F)(F)F)c2)CC1 | -8.677
71 | CSCCC(O)C(=O)N1CCC(OCc2cccnc2)CC1 (stereo not drawn) | -3.942
72 | COc1cc(C2(C(=O)N3CCN(CC(C)O)CC3)CC2)ccc1C (stereo not drawn) | 6.894
73 | CCc1nnsc1C(=O)N1CCCC(COc2ccc(F)cc2)C1 (stereo not drawn) | -1.511
74 | COc1ccc(C2CCCN2c2ccnc(C)c2Cl)c(OC)c1 (stereo not drawn) | -16.05
75 | Cc1nc2c(c(N(C)C)n1)CCN(C(=O)c1ccc(N)nc1)C2 | 84.83
76 | CC(NC(=O)Cc1cccs1)c1nnc2n1CCC2 (stereo not drawn) | 95.59
77 | O=S(=O)(CC1CCCN1S(=O)(=O)c1cccnc1)c1ccccc1 (stereo not drawn) | 115.5
78 | Cc1nn(C(C)(C)C)c(=O)n1CC(=O)NCC(F)(F)F | 1.676

Row | Compound | Percent Effect [%]
79 | CC(=O)N1CCCC(C(=O)NCCc2ccc(F)c(Br)c2)C1 (stereo not drawn) | 78.71
80 | O=C1CCCCCN1CCc1nc(-c2cccnn2)no1 | 101.6
81 | Cc1n[nH]c(C)c1CCC(=O)N1CCc2c(nc[nH]c2=O)C1 | 106.7
82 | O=C(CSC1CCc2ccccc2NC1=O)NCCc1ccco1 (stereo not drawn) | 9.555
83 | Cc1cnn(CC2CN(CC(=O)N(C)Cc3cccs3)CCO2)c1 (stereo not drawn) | -3.9
84 | CCN(C)Cc1n[nH]c(=O)n1-c1ccc(C)c(C)c1 | 100.3
85 | CCOc1ccc2ccccc2c1CNCC1CCNCC1.Cl.Cl | 8.229
86 | COCCN(Cc1nc2c(cnn2C)c(=O)[nH]1)Cc1ccco1 | 0.2947
87 | CN(Cc1ccco1)Cc1cnc2n1CCN(S(C)(=O)=O)CC2.O=C(O)C(F)(F)F | 3.882
88 | O=C(c1cc[nH]n1)N1CCC(c2nccn2Cc2ccncc2)CC1 | -13.9
89 | Cc1ccc(OC2(C(=O)O)CCN(C(=O)c3cccs3)CC2)cn1 | -10.49
90 | CN(Cc1ncnn1C)c1ccnc(Cc2ccccc2)n1 | -0.8819
91 | CCc1ccc(C(=O)N2CCC3(CCC(=O)N(CCN(C)C)C3)CC2)[nH]1 | -7.538
92 | Cc1ncsc1CN1CCC2(CC1)CC(=O)N(Cc1ccc(Cl)cc1)C2 | -0.4744
93 | CCN(Cc1ccncc1)C(=O)C1COc2c(cccc2OC)C1 (stereo not drawn) | -5.298
94 | O=C1Nc2ccccc2NC12CCN(c1cccc(C(F)(F)F)n1)CC2 | -10.36
95 | Cc1nc(C)n(C2CCCN(C(=O)c3ccc(F)cc3F)C2)n1 (stereo not drawn) | 4.826
96 | O=C(Nc1ccccc1)N1C[C@H]2C[C@H](C(=O)N3CCOCC3)[C@@H](C1)O2 | 114.8
97 | CS(=O)(=O)CCC(=O)NC(Cc1ccccc1)C1CC1 (stereo not drawn) | 2.067
98 | CCn1ncc2c1C(COC)CN(Cc1ccsc1)C2 (stereo not drawn) | -10.45
99 | O=C(CN1CCN(c2ccnc3c(F)ccc(F)c23)CC1)NC1CC1 | -1.102
100 | CCc1nnc(CN2CCCN(C(=O)c3ccccn3)CC2)o1 | -2.51
101 | Cc1cc(C2CCCN2C(=O)COc2ccc(CC#N)cc2)on1 (stereo not drawn) | -5.28
102 | CN(C)C(=O)CN1CCN(C(=O)c2cnn(-c3ccccc3Cl)c2)CC1 | 104.8
103 | CCc1cnc(CN(C(C)=O)C2CCN(CCc3ccccc3)C2)o1 (stereo not drawn) | 104.1
